Source: PubChem BioAssay (several laboratories)
M1 antagonist – M1 muscarinic receptor (rat) antagonism | P08482 | 3.4% of 64,000 active | B-score at 10 µM | CHO-M1 cells, Fluo-4 calcium, ACh EC80 antagonist mode; active compounds read low;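 active = calcium fluorescence response, raw or row-and-column corrected B-score, differing from the plate sample mean either way at a set confidence level, mostly lower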
Her2 expr inh – inhibitors of human Her2 kinase expression; P04626; SKBR-3 HER2 protein level, AlphaScreen, 18-24 h; active compounds read low; HER2 level % of control, % at 10 µM; 0.69% of 65,000 active; AID 645;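 active = HER2 level under 5% of the carrier-only control; inconclusive = no clear call, values can overlap the other calls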;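 note: lower value means stronger loss of Her2 protein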
Target sequence (P04626 whole entry, looked up): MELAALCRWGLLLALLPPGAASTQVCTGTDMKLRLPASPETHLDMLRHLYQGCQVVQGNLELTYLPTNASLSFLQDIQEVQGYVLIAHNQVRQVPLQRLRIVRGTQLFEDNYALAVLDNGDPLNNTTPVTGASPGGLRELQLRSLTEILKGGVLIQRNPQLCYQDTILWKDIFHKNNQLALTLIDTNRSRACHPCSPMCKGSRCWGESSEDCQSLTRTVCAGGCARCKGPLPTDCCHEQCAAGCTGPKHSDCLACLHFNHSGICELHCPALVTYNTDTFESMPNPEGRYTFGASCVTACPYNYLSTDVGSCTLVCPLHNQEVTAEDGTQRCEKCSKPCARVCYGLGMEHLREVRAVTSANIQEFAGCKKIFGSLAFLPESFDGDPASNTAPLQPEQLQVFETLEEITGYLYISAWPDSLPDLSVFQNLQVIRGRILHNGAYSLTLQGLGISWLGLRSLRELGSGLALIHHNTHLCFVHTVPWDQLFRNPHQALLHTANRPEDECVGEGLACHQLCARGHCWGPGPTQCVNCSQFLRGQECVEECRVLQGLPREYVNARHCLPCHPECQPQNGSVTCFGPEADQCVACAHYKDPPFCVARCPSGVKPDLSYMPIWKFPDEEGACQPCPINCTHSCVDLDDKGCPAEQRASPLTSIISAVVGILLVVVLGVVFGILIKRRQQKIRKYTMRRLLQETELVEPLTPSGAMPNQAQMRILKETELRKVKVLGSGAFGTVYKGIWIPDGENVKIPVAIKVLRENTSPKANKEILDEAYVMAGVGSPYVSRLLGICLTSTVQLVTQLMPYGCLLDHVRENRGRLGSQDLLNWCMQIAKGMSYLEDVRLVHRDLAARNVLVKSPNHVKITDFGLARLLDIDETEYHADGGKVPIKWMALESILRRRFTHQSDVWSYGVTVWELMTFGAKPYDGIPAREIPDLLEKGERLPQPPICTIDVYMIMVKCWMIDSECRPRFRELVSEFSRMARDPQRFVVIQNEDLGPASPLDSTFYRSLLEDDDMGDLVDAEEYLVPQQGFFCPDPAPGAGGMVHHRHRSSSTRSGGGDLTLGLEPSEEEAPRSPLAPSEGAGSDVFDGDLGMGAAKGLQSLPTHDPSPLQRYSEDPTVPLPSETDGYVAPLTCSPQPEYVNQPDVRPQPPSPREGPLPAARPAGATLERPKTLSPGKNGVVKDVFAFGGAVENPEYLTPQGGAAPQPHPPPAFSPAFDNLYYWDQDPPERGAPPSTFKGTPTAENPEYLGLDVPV
Cav32 inh – inhibitors of human Cav3.2 T-type calcium channel; Cav3.2-expressing cells, Fluo-4 calcium fluorescence FDSS; active compounds read low; B-score at 10 µM; 4% of 100,000 active;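 active = single-dose well whose peak fluorescence ratio is a statistical outlier from its plate by either plate-standardised score or position-corrected B-score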
M1 ag – activates the M1 muscarinic receptor; CHO-M1 cells, Fluo-4 calcium fluorescence, agonist mode; active compounds read high; B-score at 10 µM; 3% of 64,000 active;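 active = fluorescence rise, raw or as B-score row- and column-corrected plate score, outside the 99.7% band of its plate's samples, either direction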
PLAP activator – activators of human placental alkaline phosphatase. P05187. purified PLAP enzyme, luminescent substrate read-out; active compounds read high. activation fold at 20 µM. 1.2% of 96,000 active. AID 696; in the data active = activation fold above about 2
M1 agonist conf – confirmation of rat M1 muscarinic receptor agonists. 19% of 1,700 active. shares compounds with M1 ag. fluorescence change (max-min) at 10 µM. CHO-M1 cells, Fluo-4 calcium fluorescence, agonist mode; actives lie on both sides;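 active = fluorescence change differs from the solvent-only DMSO control mean at a set confidence level in both duplicate runs; inconclusive = differs from solvent-only control mean in just one of two runs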;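 note: an EC20 dose of acetylcholine follows compound addition during the same imaging run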
M4 ag counter – counter-screen for M1 agonists: activity at rat M4 receptor; CHO M4/Gqi5 cells, Fluo-4 calcium fluorescence, agonist mode; actives lie on both sides; 9% of 1,700 active; shares compounds with M1 ag; AID 1741; fluorescence change (max-min) at 10 µM;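 active = fluorescence change differing from the plate's solvent-only control wells at 99.7% confidence in both duplicates, whether higher or lower; inconclusive = differs from solvent controls in only one of two duplicates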
Hits are given with their value; 0 = inactive; ? = inconclusive; - = no result given. A selection: hits, their analogues and other compounds. The true share with any hit is near 7.9%.

SMILES	M1 antagonist	Her2 expr inh	Cav32 inh	M1 ag	PLAP activator	M1 agonist conf	M4 ag counter
c1ccc(-n2nnnc2SCCCSc2nc3ccccc3s2)cc1	0	0	0	27	0	0	?
CN1CC=C2C(C#N)=C(N)C(C#N)(C#N)[C@H](c3cccc(Cl)c3)C2C1 (some centres undefined)	0	0	0	53.5	0	173	0
O=C(NCCc1ccccc1)C1CCCN(S(=O)(=O)c2cccc3nsnc23)C1 (centres undefined)	0	0	-	0	-	-	-
CCSc1nc(-c2cccs2)nc2c1c(=O)n(C)c(=O)n2C	0	0	-	0	-	-	-
CCOC(=O)C(C(=O)Nc1ccc(C)cc1)C1CCCCC1 (centres undefined)	-	-	0	-	0	-	-
Cc1cccc(-c2nc(NCCCN3CCOCC3)c3ccccc3n2)c1	-	-	0	-	0	-	-
CN(Cc1cnn(C)c1)C(=O)C1CCCCC1C(=O)O (centres undefined)	-	-	0	-	-	-	-
CCOC(=O)C1CCN(C(=O)c2cc3c(-c4ccc(OC)c(OC)c4)nn(C)c3s2)CC1	0	0	0	2.28	0	0	0
N#Cc1c(N)sc(=S)c2c1CCCCC2	0	0	0	13	0	0	0
COc1ccc(CCn2nnc(-c3ccc(NC(C)=O)c(Cl)c3)n2)cc1	-	-	0	-	-	-	-
Clc1ccc2c(c1)CNc1c(ncnc1N1CCOCC1)O2	-1.97	0	0	2.72	0	?	0
CCOC(=O)C1=C(C)OC(N)=C(C#N)C1c1c(C)nn(-c2ccc(C)cc2)c1Cl (centres undefined)	0	0	-	3.4	0	0	0
COc1ccc(S(=O)(=O)N(CC(=O)NCc2ccco2)c2ccccc2)cc1	-	-	0	-	0	-	-
COc1ccc2[nH]c(=O)c(CN(CC3CCCO3)C(=O)Nc3ccccc3OC)cc2c1 (centres undefined)	0	0	0	6.43	0	0	0
CN1C(=O)c2cccc(NC(=O)Cc3ccccc3)c2C1=O	0	0	0	0	0	-	-
Cc1cccn2c(=O)c3cc(C(=O)NCc4ccco4)c(=N)n(CCOCCO)c3nc12	0	0	-	12	-	107	?
Cc1ccccc1OCC(=O)Nc1sc(C(=O)Nc2cccc(C)c2C)c(C)c1C#N	-	-	0	-	0	-	-
CCCCCCN(C(=O)CCCCCN1C(=O)NC(c2ccccc2)C(C(=O)OCc2ccccc2)=C1C)C(C(=O)NCCCC)c1ccc(OCC(=O)OC)c(C(=O)OC)c1 (centres undefined)	-	-	0	-	-	-	-
OCCCc1nc2n(n1)C(c1ccccc1)C=C(c1ccccc1)N2 (centres undefined)	0	0	0	12	0	74	0
Cc1n[nH]c(C)c1N1C(=O)c2cccc3c(N4CCCCCC4)ccc(c23)C1=O	-14	0	-9.7	451	0	2972	2513
CCC(=O)N1CCN(c2ccccc2NC(=O)COc2ccccc2Cl)CC1	0	0	0	4.28	0	?	0
COC(=O)C(NC(=O)Nc1ccccc1OC)C(C)C (centres undefined)	-	-	0	-	0	-	-
CC(=O)c1cccc(NC(=O)C2C3C=CC(C4CC34)C2C(=O)O)c1 (centres undefined)	0	0	0	0	0	-	-
Cc1cccc(C)c1NC(=O)NC1(C(=O)NCCCN2CCOCC2)CCCCC1	-	-	0	-	-	-	-
Cc1ccc(CN(c2ccc(C(=O)Nc3cccnc3)cc2)S(C)(=O)=O)cc1	-	-	0	-	0	-	-
SMILES	M1 antagonist	Her2 expr inh	Cav32 inh	M1 ag	PLAP activator	M1 agonist conf	M4 ag counter
CCCN(CCC)c1nc(C)cc(C(C#N)c2nc3ccccc3o2)n1 (centres undefined)	0	0	-	6.4	0	0	0
COCCn1c(N)c(C(=O)NCC2CCCO2)c2nc3ccccc3nc21 (centres undefined)	0	0	0	7.8	0	-26	?
Cc1nc(CC(=O)c2ccc(O)cc2O)cs1	-	-	0	-	0	-	-
COc1ccc(OC)c(C(c2nnnn2C2CCCC2)N2CCN(c3ccccc3)CC2)c1 (centres undefined)	0	0	-	-1.7	0	0	0
CCn1c(CCNC(=O)c2cccs2)nnc1SCC(=O)Nc1cccc(Cl)c1	-	-	0	-	-	-	-
OCc1nn2c(c1Br)NC(c1ccccc1)CC2C(F)(F)F (centres undefined)	0	0	0	0	0	-	-
CC(C)C(c1nnnn1C1CCCC1)N(C)C1CCCCC1 (centres undefined)	0	0	0	9.7	0	0	0
Cc1ccc(-n2nc(-c3cccnc3)cc2C(=O)N2CCOCC2)c(C)c1	0	0	0	20	0	?	0
C=CCN1C(=NC(=O)CC)SC2CS(=O)(=O)CC21 (centres undefined)	-	-	0	-	0	-	-
CCCC(=O)N1CCN(S(=O)(=O)c2cc(Cl)ccc2OC)CC1	0	0	0	0	0	-	-
CCC(=O)c1cc(-c2nc3ccccc3n2C)n(C)c1	0	0	0	0	0	-	-
